From PubChem BioAssay AID1851 (National Center for Advancing Translational Sciences (NCATS), 2009)
The whole screen tested about 16,000 compounds, of which about 4,000 (25%) were called active. About 26% were inconclusive and are not listed. A selection follows. A number with no mark means an inactive call. Calls come from the whole dose curve; as a rule, active = well fitted curve in the direction sought with a large enough effect; inconclusive = small, poorly fitted or top-dose-only effect, or effect the other way; inactive = no such curve, though single readings can be large or run the other way.

Each compound was assayed against Cytochrome P450 2C9 (Homo sapiens) (UniProt P11712) (assay: Cytochrome panel assay with activity outcomes). Conditions: recombinant CYP, pro-luciferin dealkylation, luminescence, p450-cyp2c9; series mostly up to 57.1 µM.
% is set by controls: 0 for no effect and ±100 for the full control effect.

Cytochrome P450 2C9 (Homo sapiens), sequence (P11712 whole entry, looked up): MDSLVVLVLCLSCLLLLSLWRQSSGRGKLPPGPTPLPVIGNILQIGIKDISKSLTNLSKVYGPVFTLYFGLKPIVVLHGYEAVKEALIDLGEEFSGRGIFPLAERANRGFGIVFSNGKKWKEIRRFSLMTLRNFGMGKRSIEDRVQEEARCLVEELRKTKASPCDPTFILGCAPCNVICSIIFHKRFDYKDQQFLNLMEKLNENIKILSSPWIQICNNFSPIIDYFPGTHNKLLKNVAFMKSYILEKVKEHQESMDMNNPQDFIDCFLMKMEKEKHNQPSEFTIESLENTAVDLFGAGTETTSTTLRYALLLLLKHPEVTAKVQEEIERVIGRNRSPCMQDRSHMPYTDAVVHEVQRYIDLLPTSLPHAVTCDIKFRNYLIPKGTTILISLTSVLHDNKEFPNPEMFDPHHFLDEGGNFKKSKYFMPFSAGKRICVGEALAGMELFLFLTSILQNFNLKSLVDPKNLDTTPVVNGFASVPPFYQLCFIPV

Row | SMILES | AC50 | activity, negative = inhibition
1 | CC(Cc1ccccc1)C(=O)NCc1ccccn1 (stereo not given) | inactive | –
2 | CCCCN(CCCC)CCCOC(=O)c1ccc(N)cc1 | – | -9.19% [at 25.6 µM]
3 | O=C(O)c1cc(C(=O)C(=O)c2cc(C(=O)O)c(O)c3ccccc23)c2ccccc2c1O | 0.316 µM (active) | –
4 | COc1ccccc1CNc1ncnc2ccc(-c3ccccc3OC)cc12 | 0.794 µM (active) | –
5 | Cc1ccc(-n2c(C)cc(/C=C(\C#N)C(=O)NCC3CCCO3)c2C)cc1 (stereo not given) | 17.8 µM (active) | –
6 | O=C(Cn1cnc2ccccc2c1=O)NCCC(=O)Nc1ccc2c(c1)OCCO2 | 6.31 µM (active) | –
7 | Cc1cc2nc(-c3ccc(SCC(=O)N4CCc5ccccc54)nc3)[nH]c2cc1C | 3.55 µM (active) | –
8 | COc1ccc(CNc2ncncc2-c2ccccc2C(F)(F)F)c(OC)c1 | – | -25.4% [at 2.29 µM]
9 | Clc1ccccc1C(Nc1ncccn1)Nc1ncccn1 | – | 4.43% [at 11.4 µM]
10 | CCN1CC=C2C(C#N)=C(N)C(C#N)(C#N)[C@H](c3ccoc3)[C@H]2C1 | inactive | –
11 | O=C(CSc1ccc(Cl)cc1)Nc1ccc(N2CCN(c3ccccc3)CC2)c(F)c1 | inactive | –
12 | N[C@@H](CSCc1ccc(I)cc1)C(=O)O | – | 12.7% [at 11.4 µM]
13 | OC[C@H]1NC[C@H](O)[C@@H](O)[C@H]1O | inactive | –
14 | S=c1c2[nH]cnc2ncn1CCSc1ncnc2nc[nH]c12 | – | -0.398% [at 11.4 µM]
15 | Nc1ncnc2nc(N3CCN(CCO)CC3)[nH]c12 | – | -3.79% [at 11.4 µM]
16 | CCC1(c2ccccc2)C(=O)NCNC1=O | inactive | –
17 | CCc1ccc(CN(C(=O)c2cc3ccccc3oc2=O)C2CCS(=O)(=O)C2)cc1 (stereo not given) | 8.91 µM (active) | –
18 | CC(=O)c1cccc(NC=C2C(=O)OC3(CCCCC3)OC2=O)c1 | inactive | –
19 | O=C(CCNC(=O)c1ccccc1)OCN1C(=O)c2ccccc2C1=O | inactive | –
20 | c1ccc2[nH]c(NC3=NCCC3)nc2c1 | inactive | –
21 | O=C(c1cccc(F)c1)N1CCC2(CCCN(c3ccc(-c4ccccc4)cc3)C2)CC1 | 15.8 µM (active) | –
22 | N=C1/C(=C/c2cccs2)C(=O)N=C2SN=C(SCc3ccccc3)N12 | 0.316 µM (active) | –

Row | SMILES | AC50 | activity, negative = inhibition
23 | Cc1cc(-c2cc(-c3ccc(Cl)cc3)nc(N)c2C#N)co1 | 11.2 µM (active) | –
24 | COC(=O)N1CCC2(CCCN(C(c3ccccc3)c3ccccc3)C2)CC1 | 31.6 µM (active) | –
25 | C=CC[C@@H]1C=C[C@@H](O/N=C\C[C@@H]2C=C[C@H](OC(C)=O)[C@H](COC(C)=O)O2)[C@@H](CO)O1 | – | -4.4% [at 11.4 µM]
26 | Cc1cccc(NC(=S)N(CCc2nc3cc(C)c(C)cc3[nH]2)Cc2cccnc2)c1 | 7.94 µM (active) | –
27 | Cc1nc(S(=O)(=O)N2CCOCC2)c(C#N)c(C)c1Cl | inactive | –
28 | CN(C)c1ccccc1CN1CCCN(Cc2ccccc2N(C)C)C1c1ccncc1 | – | -12% [at 11.4 µM]
29 | COC(=O)/C=C\c1cc(O)ccc1O | 7.94 µM (active) | –
30 | Cc1ccsc1/C=N/Nc1nc(Cl)c(Cl)cc1Cl | inactive | –
31 | Cn1c(=O)cc(OCCCC(=O)Nc2cccnc2)c2ccccc21 | inactive | –
32 | CCN(CC)CC[n+]1ccc2c(C)c3[nH]c4ccc(O)cc4c3c(C)c2c1 | – | -0.365% [at 11.4 µM]
33 | CCCC(O)(CCC)C(=O)NN1CCCCC1 | inactive | –
34 | Clc1ccccc1-c1nccc(NCCN2CCOCC2)n1 | – | 29.8% [at 2.29 µM]
35 | O=c1oc2c(Cl)cc(Cl)cc2cc1-c1nnc(Nc2ccccc2F)s1 | inactive | –
36 | CC(=O)N1CCC2(CCCN(C(=O)Nc3cccc(F)c3)C2)CC1 | inactive | –
37 | Cc1cc(NC(=O)C2C3C(=O)N(Cc4ccc(Cl)cc4)C(C(=O)NC(C)(C)C)C34C=CC2(C)O4)no1 (stereo not given) | inactive | –
38 | COC(=O)N1CCC2(CCN(Cc3cc(C(F)(F)F)cc(C(F)(F)F)c3)CC2)CC1 | inactive | –
39 | Clc1ccc2[nH]cc(-c3nnnn3-c3ccccc3)c2c1 | 5.01 µM (active) | –
40 | COC(=O)[C@@]1(Cc2ccc(F)cc2)[C@@H]2[C@@H](CC(=O)[C@H]2CC(=O)C(=O)N(C)C)CN1C(=O)c1ccccc1 | 20 µM (active) | –
41 | CCn1ccnc1C[C@@H]1COc2ccccc2O1 | inactive | –
42 | CC(NC(=O)CN1CCCC1)C12CC3CC(CC(C3)C1)C2 (stereo not given) | inactive | –
43 | COC(=O)c1ccccc1-c1ccc(/C=C2\C(=O)N(c3ccccc3)N=C2c2ccccc2)o1 | 5.62 µM (active) | –
44 | CNc1cc(-c2ccccc2C(F)(F)F)ncn1 | – | 22.5% [at 2.29 µM]

Row | SMILES | AC50 | activity, negative = inhibition
45 | CC(=O)N(/N=C1\Sc2ccccc2C1=O)c1ccccc1 | inactive | –
46 | CCCCNC(=O)[C@@H]1Cc2ccccc2N1C(=O)[C@H](N)CC | inactive | –
47 | CCC(C(=O)Nc1cccc(C(F)(F)F)c1)c1ccccc1 (stereo not given) | 2.82 µM (active) | –
48 | N.N.O=C(O)C1(C(=O)O)CCC1.[Pt] | 3.98 µM (active) | –
49 | Cc1cc(O)c(C(C)C)cc1N=Cc1ccccc1O | 0.631 µM (active) | –
50 | Cc1cnc(CNc2nc(-c3ccccc3Cl)nc3ccccc23)cn1 | – | 7.89% [at 2.29 µM]
51 | Nc1ncnc2c1ncn2[C@H]1O[C@@H](C(=O)O)[C@@H](O)[C@H]1O | – | 20% [at 11.4 µM]
52 | CC1CCc2cc(F)ccc2N1C(=O)CSc1nnc2c(n1)[nH]c1ccc(F)cc12 (stereo not given) | 1.78 µM (active) | –
53 | CC(C)NC(=O)c1ccc2c(=O)n(Cc3ccco3)c(=S)[nH]c2c1 | inactive | –
54 | O=C1C(Cc2ccccc2)C(c2ccccc2)N1c1ccccc1 (stereo not given) | 7.08 µM (active) | –
55 | O=C(Cn1c(C(F)(F)F)nc2ccccc21)c1ccc(F)cc1 | 3.55 µM (active) | –
56 | CCc1ccc(N/C(SCc2ccccc2C)=C(/C#N)C(=O)NCc2ccco2)cc1 | 3.16 µM (active) | –
57 | COc1cccc(/C=N\NC(=O)C2C(=O)NCC2c2ccccc2)c1O (stereo not given) | 14.1 µM (active) | –
58 | CC1(O)c2ccccc2C(=O)N1CCc1ccccc1F (stereo not given) | 15.8 µM (active) | –
59 | CN(C)CCCc1c2ccccc2nc2ccc(Cl)cc12 | – | 11.6% [at 11.4 µM]
60 | COc1ccccc1NC(=O)Nc1nnc(-c2ccco2)s1 | inactive | –
61 | CCN(C(=O)COc1cc(=O)n(C)c2ccccc12)c1cccc(Cl)c1 | 7.94 µM (active) | –
62 | CC(C)(C)c1ccc(O)c(CN(Cc2c(O)ccc3ccccc23)C2CCCCC2)c1 | – | -19% [at 11.4 µM]
63 | COc1ccc(-c2cc(CNC(C)=O)on2)cc1 | inactive | –
64 | CCOC(=O)CSC1=C(C#N)C(c2sccc2C)CC(=O)N1 (stereo not given) | 12.6 µM (active) | –
65 | COCCCNC(=O)C1C2C=CC3(CN(Cc4ccc(C)cc4)C(=O)C13)O2 (stereo not given) | inactive | –
66 | O=C(c1cnccn1)N1CCC2(CC1)CCN(c1ccccc1)CC2 | inactive | –

Row | SMILES | AC50 | activity, negative = inhibition
67 | COc1ccccc1N1CCN(CCCCNC(=O)c2ccc3ccccc3c2)CC1 | inactive | –
68 | CCCSC1=C(C#N)C(c2cccnc2)C(C(=O)OCC)=C(c2ccccc2)N1 (stereo not given) | 8.91 µM (active) | –
69 | Cc1nc2cnc(N3CCN(C)CC3)nc2n(-c2ccccc2)c1=O | inactive | –
70 | O=[N+]([O-])c1cccc(/C=N/Nc2cc(Cl)nc(-c3ccccc3)n2)c1 | inactive | –
71 | Nc1cc(-c2nn[nH]n2)ccc1F | 12.6 µM (active) | –
72 | CCOc1ccc(CCNC(=O)C2CC(=O)N(C3CCCC3)C2)cc1OCC (stereo not given) | inactive | –
73 | O=C(Nc1cnn(Cc2ccc(Cl)cc2Cl)c1)c1cc(-c2cccs2)on1 | 8.91 µM (active) | –
74 | CCOC(=O)Cn1c(CN(Cc2ccccc2)Cc2ccccc2)nc2c1c(=O)[nH]c(=O)n2C | 14.1 µM (active) | –
75 | CN1CCN(c2ncc3ncc(=O)n(CCC#N)c3n2)CC1 | inactive | –
76 | CCc1cc2c(nc1CC)CCN(CC/C(C)=N/OC[C@@H](C)[C@H](OCc1ccccc1)C(C)C)C2 | – | -5.74% [at 11.4 µM]
77 | COc1cccc(-c2cc(C(=O)N/N=C/c3ccc(OC)c(COC(C)=O)c3)c3ccccc3n2)c1 | 0.398 µM (active) | –
78 | Cc1ccc(NC2=NC(c3ccccc3)n3c(nc(C)cc3=O)N2)c(C)c1 (stereo not given) | 35.5 µM (active) | –
79 | CC(C)(CO)Cc1cc(C(C)(C)C)c(O)c(C(C)(C)C)c1 | inactive | –
80 | CCc1ccc(C2=Nn3c(nnc3-c3cccs3)SC2)cc1 | 7.08 µM (active) | –
81 | CCCC1(C)Nc2ccccc2-c2nc3ccccc3n21 (stereo not given) | 3.98 µM (active) | –
82 | CO/N=C(\C(=O)N[C@@H]1C(=O)N2C(C(=O)[O-])=C(C[N+]3(C)CCCC3)CS[C@@H]12)c1csc(N)n1 | – | -12.8% [at 25.6 µM]
83 | CS(=O)(=O)Nc1cccc(-c2nc(NCCN3CCOCC3)c3ccccc3n2)c1 | – | 3.9% [at 2.29 µM]
84 | COc1ccc(OC)c(C2N(c3cc(C)on3)C(=O)C3CCCN32)c1 (stereo not given) | inactive | –
85 | CCN[C@@H]1C[C@H](C)S(=O)(=O)c2sc(S(N)(=O)=O)cc21 | inactive | –
